Results from PubChem BioAssay (NCATS).
Results filed as inconclusive are left out. Where a call stands in place of a potency, no number is given. Unmarked numbers belong to inactive results. Active and inactive are the calls of the source. The call rests on the fitted dose curve; in most records, active means well fitted curve in the direction sought with a large enough effect; inconclusive means small, poorly fitted or top-dose-only effect, or another doubt; inactive means no such curve, though single readings can be large; an effect the other way counts as inactive or inconclusive.

Tests used:
[1] = NCATS anti-infectives library activity on HEK293 viability as a counter-qHTS vs the C. elegans viability qHTS (AID 1745854)
Procedure, shortened: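 CellTiter-Glo luminescence, read on a CCD imager, scored viability of HEK293 cells after 24 hr compound exposure at 37C. Library tested in several concentrations, 1:5 steps, up to 41.7 uM; digitonin served as control.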

[2] = target: Glutathione peroxidase 1 (Homo sapiens) (UniProt P07203); assay: Primary qHTS Assay for Inhibitors of Recombinant Selenoprotein Glutathione Peroxidase 1 (GPX1) (AID 1845191); further: nearly all actives have a fitted effect of over 65% in size
Procedure, shortened: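 GR-coupled readout: NADPH consumption tracked by fluorescence, ex 340/em 450 nm, at t=0 and after 15 min at RT. Final mix 10 nM GPX1, 1 mM GSH, 0.5 mM CHP, 0.5 mM NADPH, 100 nM GR, 0.01% BSA, following 30 min enzyme–compound preincubation.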

[3] = target: Phospholipid hydroperoxide glutathione peroxidase GPX4 (Homo sapiens) (UniProt P36969); assay: Primary qHTS Assay for Inhibitors of Recombinant Selenoprotein Glutathione Peroxidase 4 (GPX4) (AID 1845192); further: nearly all actives have a fitted effect of over 65% in size
Procedure, shortened: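 Steps: GPX4 plus compound, 30 min RT; add GR/GSH/NADPH master mix; start with cumene hydroperoxide; read 340/450 nm fluorescence at 0 and 15 min. Finals were 200 nM GPX4, 1 mM GSH, 0.5 mM CHP, 0.5 mM NADPH, 100 nM GR.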

[4] = target: Metallo-beta-lactamase type 2 (Klebsiella pneumoniae) (UniProt C7C422); assay: qHTS to identify inhibitors of the New Delhi Metallo-beta-lactamase (NDM): assay validation screen against the NCATS LOPAC Collection (AID 1794843);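 further: nitrocefin turnover by NDM-1 measured as 485 nm absorbance at plateau; series mostly up to about 38 µM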
Procedure, shortened: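 NDM-1 at 2 nM final in 50 mM HEPES pH 7.0, 1 uM ZnSO4, 0.01% Tween20, preincubated with LOPAC compounds pinned in DMSO; 50 uM nitrocefin (stock) added. Hydrolysis read as absorbance at 485 nm in the plateau phase.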

Chain of Glutathione peroxidase 1 (Homo sapiens) (P07203 whole entry, looked up): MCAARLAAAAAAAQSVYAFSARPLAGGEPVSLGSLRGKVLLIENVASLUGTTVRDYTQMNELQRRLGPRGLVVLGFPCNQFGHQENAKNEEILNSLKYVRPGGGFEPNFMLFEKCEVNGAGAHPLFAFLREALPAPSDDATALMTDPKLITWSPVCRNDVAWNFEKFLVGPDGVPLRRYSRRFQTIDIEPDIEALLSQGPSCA
Chain of Phospholipid hydroperoxide glutathione peroxidase GPX4 (Homo sapiens) (P36969 whole entry, looked up): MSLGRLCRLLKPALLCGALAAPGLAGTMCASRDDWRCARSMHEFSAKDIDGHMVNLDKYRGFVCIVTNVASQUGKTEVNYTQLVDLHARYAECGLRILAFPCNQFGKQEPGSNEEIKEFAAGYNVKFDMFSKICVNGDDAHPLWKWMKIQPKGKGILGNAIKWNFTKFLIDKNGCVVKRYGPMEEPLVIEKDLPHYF
Chain of Metallo-beta-lactamase type 2 (Klebsiella pneumoniae) (C7C422 whole entry, looked up): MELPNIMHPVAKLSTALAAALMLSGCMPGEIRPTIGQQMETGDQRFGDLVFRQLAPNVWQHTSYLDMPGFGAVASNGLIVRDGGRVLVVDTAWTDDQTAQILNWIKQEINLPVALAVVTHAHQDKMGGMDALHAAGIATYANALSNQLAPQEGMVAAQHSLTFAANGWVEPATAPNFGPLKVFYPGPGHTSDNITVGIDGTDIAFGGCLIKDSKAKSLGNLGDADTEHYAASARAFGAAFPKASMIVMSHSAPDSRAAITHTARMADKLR

| SMILES | activity change, negative = cytotoxicity [1] | Potency [2] | Potency [3] | outcome [4] |
| --- | --- | --- | --- | --- |
| NCCCC[C@H](N[C@@H](CCc1ccccc1)C(=O)O)C(=O)N1CCC[C@H]1C(=O)O | -8.63% [at 8.35 µM] | inactive | inactive | – |
| COc1cc(/C=C/C(=O)O[C@H]2CC[C@]34C[C@]35CC[C@]3(C)[C@@H]([C@H](C)CCC=C(C)C)CC[C@@]3(C)[C@@H]5CC[C@H]4C2(C)C)ccc1O | – | inactive | – | – |
| CCN(CCCc1ccccc1)CCCc1ccccc1 | – | inactive | inactive | – |
| CC(C)n1nc(-c2cc3cc(O)ccc3[nH]2)c2c(N)ncnc21 | – | inactive | inactive | – |
| CC(=O)O[C@H]1C[C@@H]2CC[C@@H]3[C@H](CC[C@@]4(C)[C@H]3C[C@H]([N+]3(C)CCCCC3)[C@@H]4OC(C)=O)[C@@]2(C)C[C@@H]1[N+]1(C)CCCCC1 | – | inactive | inactive | inactive |
| C[C@@H]1C(=O)NC2=Nc3cccc(Cl)c3CN21 | – | inactive | inactive | inactive |
| CC1(C)CCC(NC(=O)[C@@H](N)CCC(=O)O)CC1 | – | – | inactive | inactive |
| Oc1ccc(O)cc1 | – | inactive | inactive | inactive |
| CC1(C)O[C@@H]2C[C@H]3[C@@H]4CCC5=CC(=O)CC[C@]5(C)[C@@]4(F)[C@@H](O)C[C@]3(C)[C@]2(C(=O)CCl)O1 | – | inactive | inactive | – |
| COc1cc2c(cc1OC)C(=O)C(CC1CCN(Cc3ccccc3)CC1)C2 (configuration not stated) | – | inactive | – | – |
| C[C@]12CC[C@@H]3c4ccc(O)cc4CC[C@H]3[C@@H]1CC[C@@H]2O | – | – | inactive | inactive |
| Nc1cc(Cl)c(NC2=NCCN2)c(Cl)c1 | – | inactive | inactive | inactive |
| CC(C)COC(=O)OCN1C(=O)CN(CCN2CC(=O)N(COC(=O)OCC(C)C)C(=O)C2)CC1=O | – | inactive | inactive | – |
| O=C(O)CNC(=O)c1ccccc1 | – | inactive | inactive | – |
| N[C@@H](Cc1cnc[nH]1)C(=O)O | – | inactive | inactive | inactive |
| CC(C)=CCC1C(=O)N(c2ccccc2)N(c2ccccc2)C1=O | – | inactive | inactive | – |
| CCOc1ccc(NC(=O)CC(C)O)cc1 (configuration not stated) | – | inactive | – | – |
| CN1[C@@H]2CC[C@H]1CC(OC(=O)c1c[nH]c3ccccc13)C2 (some centres not stated) | – | inactive | inactive | – |
| CC1(C)O[C@@H]2C[C@H]3[C@@H]4C[C@H](F)C5=CC(=O)CC[C@]5(C)[C@H]4[C@@H](O)C[C@]3(C)[C@]2(C(=O)CO)O1 | – | inactive | inactive | – |
| CCCC(=O)Nc1ccc(OCC(O)CNC(C)C)c(C(C)=O)c1 (configuration not stated) | – | inactive | inactive | – |
| CCC(NC(C)C)C(O)c1ccc(O)c(O)c1 (configuration not stated) | – | – | inactive | inactive |
| CC(=O)Nc1c(I)cc(I)c(C(=O)O)c1I | – | inactive | inactive | – |
| CC(CCc1ccccc1)NCC(O)c1ccc(O)c(C(N)=O)c1 (configuration not stated) | – | inactive | inactive | inactive |
| COC(=O)CCc1ccc(OCC(O)CNC(C)C)cc1 (configuration not stated) | – | inactive | inactive | – |
| O=C1CCC(c2ccc(-n3ccnc3)cc2)=NN1 | – | inactive | inactive | inactive |
| CCOC(=O)OC(C)OC1=C(C(=O)Nc2ccccn2)N(C)S(=O)(=O)c2ccccc21 (configuration not stated) | – | inactive | inactive | – |
